From article PMC7862700, “An all-to-all approach to the identification of sequence-specific readers for epigenetic DNA modifications on cytosine”

Columns and labels:
Experiment in all cases: DAPPL (digital affinity profiling via proximity ligation, sequencing); 10 mM Tris-HCl pH 7.5, 50 mM NaCl, 1 mM DTT, 4% glycerol, room temperature, 30 min; GST-TFs on glutathione beads, 16-mer random dsDNA library, 0.1% formaldehyde crosslink after washing; high values mean tight binding
Settings in all cases: protein: recombinant; tags: N-terminal GST; dsDNA, one strand shown
ERG = molecular target: T1, ERG (Homo sapiens, UniProt P11308 1-479)
T1 sequence: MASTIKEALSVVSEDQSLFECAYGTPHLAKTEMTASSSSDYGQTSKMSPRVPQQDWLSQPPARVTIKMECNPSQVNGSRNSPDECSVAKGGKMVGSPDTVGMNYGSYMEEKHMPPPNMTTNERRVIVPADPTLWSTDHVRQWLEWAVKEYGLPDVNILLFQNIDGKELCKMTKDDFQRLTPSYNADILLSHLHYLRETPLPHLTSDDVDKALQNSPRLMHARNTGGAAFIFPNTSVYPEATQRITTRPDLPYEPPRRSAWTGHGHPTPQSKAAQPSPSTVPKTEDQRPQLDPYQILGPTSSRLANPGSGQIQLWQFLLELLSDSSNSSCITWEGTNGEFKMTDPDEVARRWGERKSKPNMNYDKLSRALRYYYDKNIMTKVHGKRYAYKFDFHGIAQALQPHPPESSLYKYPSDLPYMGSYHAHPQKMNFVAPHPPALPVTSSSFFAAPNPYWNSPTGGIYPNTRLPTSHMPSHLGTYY
In short: (§1)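 Yeast served to express human transcription factors as GST fusions, which were then captured on glutathione beads and labelled with DNA barcodes. Pooled with a tag-only sample, they were incubated with 200 nmole of a 16-mer random double-stranded DNA library for 30 min at room temperature in Tris/NaCl/DTT/glycerol buffer, washed, crosslinked with 0.1% formaldehyde, ligated by proximity, amplified by PCR and sequenced. Dividing each hexamer's read frequency for a factor by its frequency for the tag-only sample gives the binding signal.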

SPI1 = SPI1 (Homo sapiens, UniProt P17947 1-270)
In short: as §1

SPIB = SPIB (Homo sapiens, UniProt Q01892 1-262)
In short: as §1

ELK4 = molecular target: T2, ELK4 (Homo sapiens, UniProt P28324-2 1-405)
T2 sequence: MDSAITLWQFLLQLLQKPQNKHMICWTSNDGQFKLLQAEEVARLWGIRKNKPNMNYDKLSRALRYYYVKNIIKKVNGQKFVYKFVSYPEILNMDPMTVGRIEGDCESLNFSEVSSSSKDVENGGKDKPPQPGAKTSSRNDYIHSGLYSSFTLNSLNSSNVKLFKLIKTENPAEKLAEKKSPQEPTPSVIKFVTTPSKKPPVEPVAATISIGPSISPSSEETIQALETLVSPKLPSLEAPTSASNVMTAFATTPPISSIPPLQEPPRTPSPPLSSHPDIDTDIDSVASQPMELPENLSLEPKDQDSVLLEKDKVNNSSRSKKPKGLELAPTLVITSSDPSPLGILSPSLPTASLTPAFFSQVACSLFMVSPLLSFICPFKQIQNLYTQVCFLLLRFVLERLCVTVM
In short: as §1

ETV1 = ETV1 (Homo sapiens, UniProt P50549 1-477)
In short: as §1

ETV7 = molecular target: T3, ETV7 (Homo sapiens, UniProt Q9Y603 1-341)
T3 sequence: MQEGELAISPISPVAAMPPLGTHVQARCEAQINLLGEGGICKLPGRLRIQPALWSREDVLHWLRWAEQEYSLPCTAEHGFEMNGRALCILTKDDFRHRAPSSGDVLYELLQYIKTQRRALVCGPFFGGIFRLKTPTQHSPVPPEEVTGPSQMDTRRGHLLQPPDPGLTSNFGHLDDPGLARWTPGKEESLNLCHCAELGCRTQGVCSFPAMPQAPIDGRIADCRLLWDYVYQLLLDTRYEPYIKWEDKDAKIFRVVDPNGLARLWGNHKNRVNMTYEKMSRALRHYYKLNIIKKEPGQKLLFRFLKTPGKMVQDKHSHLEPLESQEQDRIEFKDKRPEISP
In short: as §1

ETV3 = molecular target: T4, ETV3 (Homo sapiens, UniProt P41162-2 1-143)
T4 sequence: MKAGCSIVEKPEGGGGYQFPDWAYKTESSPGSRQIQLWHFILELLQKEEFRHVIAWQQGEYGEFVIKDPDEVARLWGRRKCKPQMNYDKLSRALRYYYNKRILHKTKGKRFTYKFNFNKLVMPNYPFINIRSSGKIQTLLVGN
In short: as §1

ETV6 = ETV6 (Homo sapiens, UniProt P41212 1-452)
In short: as §1

ELK1 = molecular target: T5, ELK1 (Homo sapiens, UniProt P19419 1-428)
T5 sequence: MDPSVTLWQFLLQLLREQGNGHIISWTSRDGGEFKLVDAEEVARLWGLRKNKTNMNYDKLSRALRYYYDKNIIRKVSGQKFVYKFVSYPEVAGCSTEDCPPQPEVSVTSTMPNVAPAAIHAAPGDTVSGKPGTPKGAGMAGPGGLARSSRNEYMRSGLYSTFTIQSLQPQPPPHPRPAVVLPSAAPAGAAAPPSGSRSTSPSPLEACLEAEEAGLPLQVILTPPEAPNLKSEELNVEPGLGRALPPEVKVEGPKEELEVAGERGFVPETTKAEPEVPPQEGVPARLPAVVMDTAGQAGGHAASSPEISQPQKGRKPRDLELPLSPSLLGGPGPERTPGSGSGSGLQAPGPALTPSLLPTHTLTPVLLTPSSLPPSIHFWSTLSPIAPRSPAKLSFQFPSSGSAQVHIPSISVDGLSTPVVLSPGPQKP
In short: as §1

GABPA = molecular target: T6, GABPA (Homo sapiens, UniProt Q06546 1-454)
T6 sequence: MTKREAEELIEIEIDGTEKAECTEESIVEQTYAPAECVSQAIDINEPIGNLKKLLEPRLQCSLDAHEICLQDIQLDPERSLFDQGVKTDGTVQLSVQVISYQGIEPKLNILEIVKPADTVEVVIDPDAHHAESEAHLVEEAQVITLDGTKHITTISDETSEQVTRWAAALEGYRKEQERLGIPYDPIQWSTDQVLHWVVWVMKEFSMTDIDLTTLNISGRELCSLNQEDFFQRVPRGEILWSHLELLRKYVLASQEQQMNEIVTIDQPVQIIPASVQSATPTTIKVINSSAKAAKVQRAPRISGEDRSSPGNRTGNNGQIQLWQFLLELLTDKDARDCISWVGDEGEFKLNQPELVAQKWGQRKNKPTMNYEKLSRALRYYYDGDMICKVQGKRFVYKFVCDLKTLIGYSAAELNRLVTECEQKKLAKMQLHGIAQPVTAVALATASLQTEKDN
In short: as §1

ELF1 = ELF1 (Homo sapiens, UniProt P32519 1-619)
In short: as §1

EHF = molecular target: T7, EHF (Homo sapiens, UniProt Q9NZC4 1-300)
T7 sequence: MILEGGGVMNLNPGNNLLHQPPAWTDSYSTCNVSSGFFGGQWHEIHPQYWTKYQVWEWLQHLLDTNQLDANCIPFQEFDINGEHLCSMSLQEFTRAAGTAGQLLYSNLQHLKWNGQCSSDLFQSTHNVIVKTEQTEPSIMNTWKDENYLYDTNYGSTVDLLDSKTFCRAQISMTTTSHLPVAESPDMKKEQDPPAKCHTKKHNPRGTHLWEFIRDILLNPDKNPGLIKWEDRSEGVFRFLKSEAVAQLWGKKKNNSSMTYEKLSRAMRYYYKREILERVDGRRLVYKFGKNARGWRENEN
In short: as §1

SPIC = molecular target: T8, SPIC (Homo sapiens, UniProt Q8N5J4 1-248)
T8 sequence: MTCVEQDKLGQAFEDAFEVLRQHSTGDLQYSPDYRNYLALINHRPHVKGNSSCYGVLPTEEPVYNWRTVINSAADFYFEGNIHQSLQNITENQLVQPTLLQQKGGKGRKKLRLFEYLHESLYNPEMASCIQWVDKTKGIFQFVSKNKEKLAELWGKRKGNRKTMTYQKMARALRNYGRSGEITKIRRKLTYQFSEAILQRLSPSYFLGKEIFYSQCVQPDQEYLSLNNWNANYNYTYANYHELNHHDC
In short: as §1

ELF4 = ELF4 (Homo sapiens, UniProt Q99607 1-663)
In short: as §1

ETV2 = molecular target: T9, ETV2 (Homo sapiens, UniProt O00321 1-342)
T9 sequence: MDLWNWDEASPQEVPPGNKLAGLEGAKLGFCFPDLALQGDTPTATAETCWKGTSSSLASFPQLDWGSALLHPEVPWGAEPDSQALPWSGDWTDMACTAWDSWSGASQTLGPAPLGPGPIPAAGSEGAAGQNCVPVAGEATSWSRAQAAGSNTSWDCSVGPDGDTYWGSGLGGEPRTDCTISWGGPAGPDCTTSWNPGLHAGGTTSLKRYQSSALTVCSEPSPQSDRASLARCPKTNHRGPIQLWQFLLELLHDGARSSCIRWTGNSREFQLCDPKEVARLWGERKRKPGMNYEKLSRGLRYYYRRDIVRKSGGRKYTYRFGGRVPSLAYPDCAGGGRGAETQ
In short: as §1

ELF3 = molecular target: T10, ELF3 (Homo sapiens, UniProt P78545 1-371)
T10 sequence: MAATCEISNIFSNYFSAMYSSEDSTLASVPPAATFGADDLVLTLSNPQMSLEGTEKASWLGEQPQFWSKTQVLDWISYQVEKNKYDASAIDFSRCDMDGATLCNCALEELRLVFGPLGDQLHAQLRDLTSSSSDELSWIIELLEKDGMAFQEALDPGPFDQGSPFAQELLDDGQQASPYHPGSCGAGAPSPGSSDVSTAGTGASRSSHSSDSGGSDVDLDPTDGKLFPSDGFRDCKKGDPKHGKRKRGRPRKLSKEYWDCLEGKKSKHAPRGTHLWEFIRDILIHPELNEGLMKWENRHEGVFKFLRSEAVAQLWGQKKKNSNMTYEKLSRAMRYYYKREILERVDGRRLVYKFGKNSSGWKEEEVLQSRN
In short: as §1

ETV3L = molecular target: T11, ETV3L (Homo sapiens, UniProt Q6ZN32 1-361)
T11 sequence: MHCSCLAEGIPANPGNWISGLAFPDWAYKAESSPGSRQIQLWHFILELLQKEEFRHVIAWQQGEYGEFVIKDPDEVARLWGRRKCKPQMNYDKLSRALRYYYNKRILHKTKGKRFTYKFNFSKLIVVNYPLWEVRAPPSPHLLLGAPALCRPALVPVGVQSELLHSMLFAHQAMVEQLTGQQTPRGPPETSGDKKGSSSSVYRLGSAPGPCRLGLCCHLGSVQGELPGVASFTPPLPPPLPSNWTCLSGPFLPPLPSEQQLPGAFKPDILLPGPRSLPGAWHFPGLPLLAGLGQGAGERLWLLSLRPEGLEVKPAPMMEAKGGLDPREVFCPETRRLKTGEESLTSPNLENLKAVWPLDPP
In short: as §1

Sequence of ETV6 (P41212 whole entry): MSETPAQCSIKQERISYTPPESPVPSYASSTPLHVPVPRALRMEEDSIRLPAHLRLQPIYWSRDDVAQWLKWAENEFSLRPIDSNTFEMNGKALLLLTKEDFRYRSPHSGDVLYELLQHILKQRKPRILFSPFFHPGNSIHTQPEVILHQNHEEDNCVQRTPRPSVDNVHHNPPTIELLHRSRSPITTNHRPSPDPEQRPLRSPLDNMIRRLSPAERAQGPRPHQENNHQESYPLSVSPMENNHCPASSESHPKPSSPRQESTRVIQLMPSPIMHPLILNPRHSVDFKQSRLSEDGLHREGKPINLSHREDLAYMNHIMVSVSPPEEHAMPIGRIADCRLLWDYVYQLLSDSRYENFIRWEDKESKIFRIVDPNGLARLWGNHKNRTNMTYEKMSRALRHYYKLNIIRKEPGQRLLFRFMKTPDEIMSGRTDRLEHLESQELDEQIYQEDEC
Sequence of SPIB (Q01892 whole entry): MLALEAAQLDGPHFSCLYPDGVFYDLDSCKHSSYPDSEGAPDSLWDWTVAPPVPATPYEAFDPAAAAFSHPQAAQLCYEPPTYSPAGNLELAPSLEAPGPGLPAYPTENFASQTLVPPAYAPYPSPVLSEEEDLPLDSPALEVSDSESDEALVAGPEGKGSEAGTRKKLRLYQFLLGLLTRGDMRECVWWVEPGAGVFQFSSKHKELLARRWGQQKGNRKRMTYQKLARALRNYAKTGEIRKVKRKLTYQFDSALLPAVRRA
Sequence of ETV1 (P50549 whole entry): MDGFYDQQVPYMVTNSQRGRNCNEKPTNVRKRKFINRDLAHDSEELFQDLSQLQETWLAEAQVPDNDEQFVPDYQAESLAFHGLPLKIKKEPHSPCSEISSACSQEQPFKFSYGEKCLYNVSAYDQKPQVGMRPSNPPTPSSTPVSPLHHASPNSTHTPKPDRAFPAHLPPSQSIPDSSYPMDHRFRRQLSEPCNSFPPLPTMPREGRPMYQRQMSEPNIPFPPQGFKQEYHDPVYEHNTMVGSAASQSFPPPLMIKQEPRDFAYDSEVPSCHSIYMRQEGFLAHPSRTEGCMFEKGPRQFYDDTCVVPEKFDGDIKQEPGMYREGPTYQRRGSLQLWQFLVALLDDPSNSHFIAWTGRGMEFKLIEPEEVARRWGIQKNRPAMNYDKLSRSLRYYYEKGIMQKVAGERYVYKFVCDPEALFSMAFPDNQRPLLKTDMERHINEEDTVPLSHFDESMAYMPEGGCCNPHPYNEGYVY
Sequence of ELF1 (P32519 whole entry): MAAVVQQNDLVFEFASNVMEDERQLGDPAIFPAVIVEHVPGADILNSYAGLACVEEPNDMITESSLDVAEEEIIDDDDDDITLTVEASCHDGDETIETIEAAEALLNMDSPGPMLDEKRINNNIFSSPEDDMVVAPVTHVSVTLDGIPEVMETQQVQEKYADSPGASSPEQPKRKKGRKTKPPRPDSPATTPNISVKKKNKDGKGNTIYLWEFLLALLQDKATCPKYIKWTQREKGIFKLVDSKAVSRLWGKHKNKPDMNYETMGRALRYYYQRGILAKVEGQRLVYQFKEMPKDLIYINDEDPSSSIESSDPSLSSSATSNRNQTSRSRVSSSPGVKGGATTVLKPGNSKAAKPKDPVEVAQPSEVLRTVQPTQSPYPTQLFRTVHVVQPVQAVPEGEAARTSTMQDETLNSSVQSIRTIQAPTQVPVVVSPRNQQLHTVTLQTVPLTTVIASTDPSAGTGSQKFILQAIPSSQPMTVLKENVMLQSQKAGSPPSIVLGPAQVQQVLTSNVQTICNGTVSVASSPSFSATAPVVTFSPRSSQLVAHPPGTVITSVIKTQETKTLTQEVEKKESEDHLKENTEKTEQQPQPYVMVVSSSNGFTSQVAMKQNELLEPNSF
Sequence of ELF4 (Q99607 whole entry): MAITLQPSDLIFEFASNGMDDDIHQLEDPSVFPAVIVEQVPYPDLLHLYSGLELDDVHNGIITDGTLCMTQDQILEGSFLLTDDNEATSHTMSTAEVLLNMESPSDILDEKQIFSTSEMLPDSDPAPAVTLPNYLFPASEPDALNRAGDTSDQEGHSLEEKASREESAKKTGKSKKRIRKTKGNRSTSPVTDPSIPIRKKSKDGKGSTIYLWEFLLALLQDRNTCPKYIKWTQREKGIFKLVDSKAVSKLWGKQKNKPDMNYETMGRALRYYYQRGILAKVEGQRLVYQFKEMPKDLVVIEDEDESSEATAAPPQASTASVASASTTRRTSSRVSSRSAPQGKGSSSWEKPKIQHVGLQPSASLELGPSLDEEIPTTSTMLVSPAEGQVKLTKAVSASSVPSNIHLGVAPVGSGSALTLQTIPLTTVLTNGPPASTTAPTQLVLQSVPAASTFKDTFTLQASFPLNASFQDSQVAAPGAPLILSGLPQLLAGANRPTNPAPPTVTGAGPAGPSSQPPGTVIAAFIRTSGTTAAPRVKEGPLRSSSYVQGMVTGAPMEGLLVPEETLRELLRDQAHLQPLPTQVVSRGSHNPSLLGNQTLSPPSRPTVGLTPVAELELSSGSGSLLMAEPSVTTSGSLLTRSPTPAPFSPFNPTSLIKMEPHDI

TGGAAG
binding signal (ERG): 1.05 fold enrichment (6-mer frequency, TF over GST control) | binding signal (SPI1): 1.08 fold enrichment (6-mer frequency, TF over GST control) | binding signal (SPIB): 1.11 fold enrichment (6-mer frequency, TF over GST control) | binding signal (ELK4): 1.06 fold enrichment (6-mer frequency, TF over GST control) | binding signal (ETV1): 1.02 fold enrichment (6-mer frequency, TF over GST control) | binding signal (ETV7): 1.13 fold enrichment (6-mer frequency, TF over GST control) | binding signal (ETV3): 1.07 fold enrichment (6-mer frequency, TF over GST control) | binding signal (ETV6): 1.19 fold enrichment (6-mer frequency, TF over GST control)

GCAGCT
binding signal (ELK1): 1.04 fold enrichment (6-mer frequency, TF over GST control) | binding signal (GABPA): 1.07 fold enrichment (6-mer frequency, TF over GST control) | binding signal (ERG): 1.02 fold enrichment (6-mer frequency, TF over GST control) | binding signal (ELF1): 1.06 fold enrichment (6-mer frequency, TF over GST control) | binding signal (EHF): 1.03 fold enrichment (6-mer frequency, TF over GST control) | binding signal (SPI1): 1 fold enrichment (6-mer frequency, TF over GST control) | binding signal (SPIB): 1.01 fold enrichment (6-mer frequency, TF over GST control) | binding signal (SPIC): 1.14 fold enrichment (6-mer frequency, TF over GST control) | binding signal (ELF4): 1.06 fold enrichment (6-mer frequency, TF over GST control) | binding signal (ELK4): 1.08 fold enrichment (6-mer frequency, TF over GST control) | binding signal (ETV2): 1.06 fold enrichment (6-mer frequency, TF over GST control) | binding signal (ELF3): 1.07 fold enrichment (6-mer frequency, TF over GST control) | binding signal (ETV1): 1.13 fold enrichment (6-mer frequency, TF over GST control) | binding signal (ETV3L): 1.08 fold enrichment (6-mer frequency, TF over GST control) | binding signal (ETV7): 1.11 fold enrichment (6-mer frequency, TF over GST control) | binding signal (ETV6): 1.06 fold enrichment (6-mer frequency, TF over GST control)
